# ALDH1A1 block – ALDH1A1 (human) enzyme inhibition | Purified ALDH1A1, NADH fluorescence, propionaldehyde substrate | Potency, µM (top dose mostly 75.3 µM), for inactives: at the top dose activity, negative = inhibition, most hits filed as inhibitors | 220,000 tested, 7.3% active; active means well fitted inhibition curve with a large enough effect, not every such curve was filed as active; inconclusive means small, poorly fitted or top-dose-only effect, or another doubt; inactive means no such curve, though single readings can be large or run the other way;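 further: potency means the concentration at half of the fitted maximal effect; plate controls were no enzyme wells and a reference inhibitor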
# HPGD block – HPGD (human) dehydrogenase inhibition; AID 894; P15428; 150,000 tested, 4.3% active; Potency, µM, for the others: at the top dose activity change, negative = inhibition, usual class: inhibitors; purified HPGD, NADH fluorescence kinetic, PGE2 substrate; active means well fitted inhibition curve with a large enough effect, not every such curve was filed as active; inconclusive means small, poorly fitted or top-dose-only effect, or another doubt; inactive means no such curve, though single readings can be large or run the other way; further: potency means the concentration at half of the fitted maximal effect; on the % scale 0 is the no-effect control and ±100 the full control effect
#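 20 nM HPGD preincubated 15 min at room temperature with compound in 50 mM Tris-HCl pH 8, 0.01% Tween 20. Started with 1 mM NAD+ and 30 uM prostaglandin E2; NADH fluorescence (360/450 nm) read 5 times over 30-s intervals, last minus first.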
# CBFb-RUNX1 inh – blocks binding between human CBF-beta and RUNX1. Q01196+Q13951. AlphaScreen CBFb-His/RUNX1-biotin binding, biochemical. Potency, µM (top dose mostly 59.8 µM), for the others: at the top dose activity, negative = inhibition, usual class: inhibitors. 230,000 tested, under 10 active. AID 1477; further: % of control where 0% means no effect
# Target sequence (Q01196 whole entry, looked up): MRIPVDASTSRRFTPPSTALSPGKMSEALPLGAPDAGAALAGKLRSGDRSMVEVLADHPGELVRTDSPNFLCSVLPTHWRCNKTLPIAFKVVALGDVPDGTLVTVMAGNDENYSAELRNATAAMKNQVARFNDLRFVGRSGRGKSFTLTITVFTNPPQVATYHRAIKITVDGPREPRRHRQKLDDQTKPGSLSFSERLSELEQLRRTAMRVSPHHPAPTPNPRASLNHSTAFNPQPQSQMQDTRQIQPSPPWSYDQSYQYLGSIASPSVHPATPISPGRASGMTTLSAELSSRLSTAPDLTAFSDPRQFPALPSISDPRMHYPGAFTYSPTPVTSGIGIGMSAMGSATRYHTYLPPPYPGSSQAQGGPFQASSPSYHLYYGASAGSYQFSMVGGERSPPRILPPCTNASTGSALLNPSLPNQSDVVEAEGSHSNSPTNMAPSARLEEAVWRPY
# Target sequence (Q13951 whole entry, looked up): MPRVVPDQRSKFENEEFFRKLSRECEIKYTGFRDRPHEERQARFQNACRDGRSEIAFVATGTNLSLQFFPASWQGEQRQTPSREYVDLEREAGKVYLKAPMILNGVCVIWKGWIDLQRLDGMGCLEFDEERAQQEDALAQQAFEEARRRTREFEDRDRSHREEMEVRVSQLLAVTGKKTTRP
#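 Inhibition was taken as any reduction in AlphaScreen signal from the CBF-beta–RUNX1 pair (His and biotin tags, 30 nM each), measured after compound (15 min) and bead (90 min) incubations at room temperature.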
# PNC inhibitor – blocks assembly of the perinucleolar compartment; PC3M PTB-GFP, PNC prevalence imaging, 16 h; stronger effect = lower value; AID 2417; activity change (PNC), negative = inhibition, % at 10 µM; 140,000 tested, 3.1% active;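 active means readout at or below -70, meaning at least 70% loss of cells showing the perinucleolar compartment, a nuclear body marking cancer cells; inconclusive means readout between -30 and a set limit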;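 further: plate controls were DMSO wells for no effect and camptothecin positive control wells for full effect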
#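 Read-out is percentage of cells bearing a perinucleolar compartment, from automated 20x imaging of fixed, Hoechst-stained PC3M PTB-GFP cells. Cells were seeded 4 h, then exposed 16 h to compound (23 nl of library stock) in duplicate plates.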
# HTT ATP protect – cytoprotection in Huntington HTT-Q103 PC12 cell model | PC12 HTT-Q103 induced, cytoprotection, ATP luminescence, 40 h | Potency, µM (series often up to 56.4 µM), for inactives: cytoprotection (ATP increase), most hits filed as activators | 230,000 tested, 0.14% active; further: potency means the concentration at half of the fitted maximal effect; % of control where 0% means no effect; nearly all actives have a fitted effect of over 45% in size
#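 Stable PC12 Q103-GFP cells in serum-supplemented, phenol red-free DMEM; induction by tebufenozide at 100 nM final; compound dose series; cell viability quantified luminescently from ATP.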
# HttQ103 aggreg – inhibitors of mutant huntingtin aggregate formation in PC12 cells; PC12 HttQ103-GFP aggregates, Acumen cytometry, 40 h; Potency, µM (series often up to 46.1 µM), for the others: at the highest dose activity change, negative = inhibition, hits mostly inhibitors; 220,000 tested, 1.1% active; AID 1688; further: potency means the concentration at half of the fitted maximal effect; on the % scale 0 is the no-effect control and ±100 the full control effect; nearly all actives have a fitted effect of over 60% in size
#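 PC12 cells stably carrying ecdysone-inducible HTT exon 1 Q103–GFP were induced with tebufenozide (100 nM final) and treated with library compounds in titration. GFP aggregates in lysates were counted by laser scanning cytometry.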
# Active calls of the source: *; ? = inconclusive; . = no result shown; [ ] = dose if it differs, or a comment. This is a sample that favours compounds with a hit; in the whole collection about 11% have one here. Unless noted, the call rests on the fitted dose curve; in most records, active means well fitted curve in the direction sought with a large enough effect; inconclusive means small, poorly fitted or top-dose-only effect, or another doubt; inactive means no such curve, though single readings can be large; an effect the other way counts as inactive or inconclusive.
SMILES,ALDH1A1 block,HPGD block,CBFb-RUNX1 inh,PNC inhibitor,HTT ATP protect,HttQ103 aggreg
CCOC(=O)c1c(C)n(C)c2ccc(OCC(O)CN3C(=O)c4ccccc4S3(=O)=O)cc12 (centres undefined),2.51µM*,-15.8%,-8.8%,34.3,-21.2%[0.074 µM],11.8%
O=C1/C(=C\c2cccs2)N=C(c2cccs2)N1Nc1ccccc1,14.1µM*,-28.2%,-27.0%,15.1,-8.4%,10.6%
O=[N+]([O-])c1ccc(-c2c[nH]c(=S)[nH]2)cc1,0.501µM*,.,6.7%,.,22.0%[10 µM],10.5%[9.22 µM]
COc1ccc(C(=O)N2CCN(C(=O)c3cc(OC)c(OC)c(OC)c3)CC2)cc1,14.1µM*,-15.9%,1.4%,18.2,-0.5%,17.2%
Cc1cccc(N=C/C(C(=O)C(F)(F)F)=C(\O)c2ccco2)c1,-1.3%,0.1%,-4.2%,?,34.2%[10 µM],?
O=C(OCc1nnc(-c2ccccc2)o1)c1ccco1,?,8.91µM*,1.0%,-5.5,4.6%,7.7%
O=C(Nc1cnn(Cc2ccc(Cl)cc2)c1)c1cnccn1,-7.9%,-10.2%,-1.8%,10.9,1.1%[1.9 µM],7.3%
O=C1CC(c2ccc(F)cc2)C(n2cncn2)C(O)=C1C1NCCc2ccccc21 (centres undefined),8.3%,.,4.2%,.,.,15.8%
S=C(Nc1ccccn1)c1ccccn1,3.55µM*,8.91µM*,-14.8%,26.0,-23.7%,15.4%
C=CCOC(=O)C1=C(C)NC(SCC(=O)Nc2nccs2)=C(C#N)C1c1cccs1 (centres undefined),?,-16.7%,3.0%,?,-32.0%,12.6µM*
COc1ccc(OC)c(C2NC(=O)c3sc(=S)n(-c4ccccc4)c3N2)c1 (centres undefined),?,?,-5.3%,4.0,0.7%,-0.5%
Cc1ccc(C(=O)CSc2nc(C(C)C)nc3ccccc23)cc1,28.2µM*,.,-1.7%,.,14.4%[10 µM],-6.9%[9.22 µM]
O=C1S/C(=C\c2ccc(N3CCOCC3)o2)C(=O)N1Cc1ccc(F)cc1,8.91µM*,?,0.8%,44.9,-31.3%,6.7%
COc1ccc(NC(=S)Nc2ccccc2OC)c(OC)c1,25.1µM*,.,-1.0%,.,18.6%,-6.2%[9.22 µM]
CCCCCC/C(=N\NS(C)(=O)=O)c1ccccc1,-6.3%,-12.7%,5.5%,?,-0.2%,5.2%
COc1cc2cccc(OC)c(=O)c2c(OC)c1OC,-7.5%,.,-7.4%,.,-0.8%,9.9%
Cc1ccc(C(C2=C(O)CC(C)(C)CC2=O)C2C(=O)CC(C)(C)CC2=O)s1 (centres undefined),8.91µM*,3.16µM*,1.3%,-12.5,-18.8%,18.4%
COc1ccc(CNC(=O)CSc2nc3[nH]ncc3c(=O)n2-c2ccccc2Br)cc1,15.8µM*,.,-1.2%,.,-3.8%,-2.4%
COc1ccccc1OCCNC1CCCC1,?,-9.2%,0.8%,-97.7*,-59.5%,13.5%
CCCOc1cc(N)ccc1C(=O)OCCN(CC)CC,7.4%[20.9 µM],-7.5%,4.5%[21.7 µM],.,-63.2%[17.1 µM],21.2%[20.6 µM]
CC(=O)N1CCc2cc(C(=O)CN3CCC(C)CC3)ccc21,20µM*,?,-2.6%,11.7,-7.3%,28.9%
COc1ccc(N=C2S/C(=C\c3cc(C)n(C)c3C)C(=O)N2C)cc1,?,-6.2%,-19.1%,16.5,-48.9%,8.9%
CCN(C(=O)COC(=O)c1ccccc1SCC(=O)NC1CCCCCCC1)C1CCS(=O)(=O)C1 (centres undefined),?,?,5.0%,-112.4*,-5.5%[0.074 µM],-9.7%
O=c1/c(=C/c2ccc(O)cc2)sc2nc3cc(Br)cnc3n12,20µM*,.,1.9%,.,.,16.8%
Cc1cccc(Oc2ccc(NC(=O)C3CC=CCC3C(=O)O)cc2)c1 (centres undefined),1.78µM*,.,-11.6%,.,-68.3%,13.9%
SMILES,ALDH1A1 block,HPGD block,CBFb-RUNX1 inh,PNC inhibitor,HTT ATP protect,HttQ103 aggreg
COc1ccc(OC)c(S(=O)(=O)Nc2ccc(C)c(C)c2)c1,?,-5.2%,0.7%,2.5,35.0%[10 µM],-25.2%
c1ccc(-c2nnc(SCC3CCCO3)nc2-c2ccccc2)cc1 (centres undefined),12.6µM*,.,-2.6%,.,8.8%[10 µM],3.8%[9.22 µM]
COc1ccc(NC(=O)CSc2c3c(nc4ccccc24)CCCC3)c(OC)c1,-5.2%,-6.8%,15.8%,-113.0*,-4.7%[10 µM],13.1%
O=C(/C=C/c1ccc(-c2ccccc2)o1)c1ccccc1,11.5%,3.55µM*,-0.6%,-8.3,-17.1%[1.9 µM],2.9%
CCc1c(O)nc(SCc2nc3ccccc3c(=O)[nH]2)[nH]c1=O,-4.8%,.,-4.6%,.,7.2%,4.1%
C[C@H](NC(=O)N1CCc2nc(-c3ccccc3)c3c(c2C1)CO[C@@H](C)C3)c1ccccc1,0.8%[13.5 µM],-5.5%,3.5%[13.1 µM],.,5.8%[10 µM],.
Cc1sc2ncn(CCC(=O)O)c(=O)c2c1C,0.7%,-11.0%,1.1%,?,2.6%,-1.5%[9.22 µM]
COc1cc(/C=C/c2[nH]c(=O)[nH]c(=O)c2[N+](=O)[O-])ccc1OCCC(C)C,12.0%,.,11.0%,.,12.6µM*,?
CNC(=O)/C(C#N)=c1\s/c(=C/C(=O)OC)c(=O)n1-c1ccccc1,-5.5%,-6.2%,2.3%,78.1,-14.6%,-8.4%
C=CCn1c(SCC(=O)c2cccs2)nnc1-c1cccc(OC)c1,?,20µM*,-1.7%,12.8,7.1%,10.0%
C=CCOC(=O)C1=C(C)Nc2nnnn2C1c1cccs1 (centres undefined),6.31µM*,-16.1%,-1.3%,?,-18.0%,-10.6%
S=C1NCCc2ccccc2C1c1ccccc1 (centres undefined),-6.6%,39.8µM*,9.1%,-0.4,31.5%[10 µM],-26.6%
NC(N)=NC(N)=Nc1ccc(C(=O)O)cc1,-15.3%[13.5 µM],-7.7%,.,.,-16.3%[10 µM],.
CCC(=O)NC1Cc2ccccc2C(c2ccccc2)C1 (centres undefined),-6.1%,.,?,.,-43.0%,.
CCOc1ccc(N2C(=O)CSC2c2ccncc2)cc1 (centres undefined),-5.2%,-9.7%,4.1%,-100.0*,-0.5%[10 µM],13.8%
CS(=O)(=O)N(CC(=O)NCc1ccncc1)C1CCCCC1,-5.8%,.,-1.3%,.,.,.
c1ccc2[nH]c(SN3CCOCC3)nc2c1,0.794µM*,11.2µM*,11.7%,6.2,13.7%[10 µM],-5.1%
CC(C)[C@H](CN(N=O)[C@@H](Cc1ccccc1)CN(C)N=O)N(CCc1ccccc1)N=O,-4.2%,.,-0.2%,.,5.1%[10 µM],0.9%[9.22 µM]
COC(=O)c1ccc(C(NC(=O)OCc2ccccc2)/C(C)=C/[C@@H](C)C(=O)NCCO)cc1 (some centres undefined),?,-12.7%,-3.8%,.,11.0%,.
COCCCNC(=O)c1ccc(-n2nc(C(F)(F)F)cc2-c2cccs2)cc1,20µM*,14.1µM*,-5.8%,15.8,16.2%,?
COc1ccc(-n2nc(C(=O)NCc3ccco3)c3ccccc3c2=O)cc1,?,?,0.7%,-83.9*,-6.7%,8.9%[1.84 µM]

# Screening data (PubChem BioAssay)
